# Targets with a hit are over-represented here; the source holds about 7,900 in all. About 0.6% of all pairs of compound and target were hits.
# Compound: CCCCN(Cc1ccc(C(=O)NO)cc1)C(=O)Nc1ccccc1 [Nexturastat A]
# Test: log2 fold change, soluble protein after heating vs DMSO (PISA); higher = thermal stabilisation; K562 cells, 10 uM, 30 min; active = over 0.2 and 3.5 SD of the protein, either way, in both replicates (recomputed)
# Summary of the method: (§1)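 Aliquots of K562 cells (2×10^6 cells/mL) treated with 10 μM compound for 30 min were heated for 3 min over 48°C-58°C. After pooling and extraction in PBS with 0.5% NP-40 at 4°C, soluble protein from a 21,000xg, 90 min spin was quantified by TMTpro 16plex LC-MS/MS with channel sums equalised. Thermal stability is expressed against control samples, from duplicates, as a log2 fold change.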
# Sequence of UniProt O15530 (O15530 whole entry, looked up): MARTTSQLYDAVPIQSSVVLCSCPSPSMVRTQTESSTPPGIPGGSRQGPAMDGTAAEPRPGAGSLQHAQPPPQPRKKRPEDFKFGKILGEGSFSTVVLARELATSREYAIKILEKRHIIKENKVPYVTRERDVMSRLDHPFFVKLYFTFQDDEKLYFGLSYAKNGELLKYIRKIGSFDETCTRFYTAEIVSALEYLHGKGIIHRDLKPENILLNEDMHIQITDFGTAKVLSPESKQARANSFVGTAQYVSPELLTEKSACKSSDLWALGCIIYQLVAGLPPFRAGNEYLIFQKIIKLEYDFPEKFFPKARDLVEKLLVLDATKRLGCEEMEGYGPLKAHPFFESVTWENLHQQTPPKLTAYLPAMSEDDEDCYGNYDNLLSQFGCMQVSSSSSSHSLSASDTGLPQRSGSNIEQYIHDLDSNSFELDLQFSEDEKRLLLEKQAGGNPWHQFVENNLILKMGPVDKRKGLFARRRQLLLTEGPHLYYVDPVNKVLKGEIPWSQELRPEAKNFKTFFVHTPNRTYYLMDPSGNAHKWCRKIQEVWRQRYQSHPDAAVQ
# Sequence of UniProt Q8N8N7 (Q8N8N7 whole entry, looked up): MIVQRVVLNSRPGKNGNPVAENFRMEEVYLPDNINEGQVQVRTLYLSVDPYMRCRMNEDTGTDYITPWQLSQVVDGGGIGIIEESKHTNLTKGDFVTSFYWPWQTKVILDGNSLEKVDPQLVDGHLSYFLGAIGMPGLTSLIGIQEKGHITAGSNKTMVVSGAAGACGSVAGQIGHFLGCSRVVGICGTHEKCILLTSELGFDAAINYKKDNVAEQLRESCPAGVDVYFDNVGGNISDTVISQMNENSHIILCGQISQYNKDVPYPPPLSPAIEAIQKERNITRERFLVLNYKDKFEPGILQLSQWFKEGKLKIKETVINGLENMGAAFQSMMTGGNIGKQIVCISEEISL
# Sequence of UniProt Q13200 (Q13200 whole entry, looked up): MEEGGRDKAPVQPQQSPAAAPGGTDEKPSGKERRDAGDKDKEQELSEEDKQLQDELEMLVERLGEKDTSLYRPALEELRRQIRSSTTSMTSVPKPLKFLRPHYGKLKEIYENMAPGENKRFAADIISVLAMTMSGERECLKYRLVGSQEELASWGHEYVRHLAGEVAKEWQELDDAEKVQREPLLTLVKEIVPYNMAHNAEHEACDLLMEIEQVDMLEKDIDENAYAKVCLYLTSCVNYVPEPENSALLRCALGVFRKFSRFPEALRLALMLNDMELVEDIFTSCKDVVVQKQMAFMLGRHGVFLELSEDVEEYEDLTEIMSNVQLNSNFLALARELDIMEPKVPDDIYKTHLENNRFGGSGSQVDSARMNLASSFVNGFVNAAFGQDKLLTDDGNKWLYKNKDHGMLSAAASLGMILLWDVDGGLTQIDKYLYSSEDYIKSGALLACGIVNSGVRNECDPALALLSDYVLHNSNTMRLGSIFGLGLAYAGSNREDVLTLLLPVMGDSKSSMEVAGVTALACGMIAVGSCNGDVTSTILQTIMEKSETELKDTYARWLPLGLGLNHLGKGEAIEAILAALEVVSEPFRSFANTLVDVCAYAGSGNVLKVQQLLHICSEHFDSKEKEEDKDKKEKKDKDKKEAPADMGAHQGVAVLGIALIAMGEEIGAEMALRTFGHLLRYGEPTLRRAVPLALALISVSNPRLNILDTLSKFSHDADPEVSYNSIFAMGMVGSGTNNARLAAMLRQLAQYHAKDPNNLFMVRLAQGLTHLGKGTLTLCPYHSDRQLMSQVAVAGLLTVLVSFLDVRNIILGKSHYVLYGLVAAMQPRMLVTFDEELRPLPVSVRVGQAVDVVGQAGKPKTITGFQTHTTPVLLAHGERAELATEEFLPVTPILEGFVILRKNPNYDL
# Sequence of UniProt Q8N4L2 (Q8N4L2 whole entry, looked up): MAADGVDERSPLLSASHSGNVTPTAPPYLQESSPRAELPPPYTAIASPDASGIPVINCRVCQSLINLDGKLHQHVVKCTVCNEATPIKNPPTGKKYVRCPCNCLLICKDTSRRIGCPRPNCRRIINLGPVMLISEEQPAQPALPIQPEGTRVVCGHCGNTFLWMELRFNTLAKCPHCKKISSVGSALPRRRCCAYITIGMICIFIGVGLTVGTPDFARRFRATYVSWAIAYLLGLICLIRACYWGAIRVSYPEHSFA
# Sequence of UniProt Q8WUA2 (Q8WUA2 whole entry, looked up): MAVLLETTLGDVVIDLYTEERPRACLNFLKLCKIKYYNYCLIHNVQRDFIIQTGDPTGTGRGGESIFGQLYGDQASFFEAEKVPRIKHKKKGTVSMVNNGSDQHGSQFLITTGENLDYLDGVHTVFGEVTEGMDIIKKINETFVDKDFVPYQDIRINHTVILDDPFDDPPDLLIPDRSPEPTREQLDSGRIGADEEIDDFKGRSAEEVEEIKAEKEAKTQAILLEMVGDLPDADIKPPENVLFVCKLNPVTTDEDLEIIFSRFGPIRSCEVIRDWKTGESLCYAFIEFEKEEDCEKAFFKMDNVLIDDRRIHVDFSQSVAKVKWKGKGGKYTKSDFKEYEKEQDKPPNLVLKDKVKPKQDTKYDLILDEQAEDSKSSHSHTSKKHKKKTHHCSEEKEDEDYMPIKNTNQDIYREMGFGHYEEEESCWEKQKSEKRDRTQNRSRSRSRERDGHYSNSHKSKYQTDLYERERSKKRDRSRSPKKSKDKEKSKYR
# Sequence of UniProt O14974 (O14974 whole entry, looked up): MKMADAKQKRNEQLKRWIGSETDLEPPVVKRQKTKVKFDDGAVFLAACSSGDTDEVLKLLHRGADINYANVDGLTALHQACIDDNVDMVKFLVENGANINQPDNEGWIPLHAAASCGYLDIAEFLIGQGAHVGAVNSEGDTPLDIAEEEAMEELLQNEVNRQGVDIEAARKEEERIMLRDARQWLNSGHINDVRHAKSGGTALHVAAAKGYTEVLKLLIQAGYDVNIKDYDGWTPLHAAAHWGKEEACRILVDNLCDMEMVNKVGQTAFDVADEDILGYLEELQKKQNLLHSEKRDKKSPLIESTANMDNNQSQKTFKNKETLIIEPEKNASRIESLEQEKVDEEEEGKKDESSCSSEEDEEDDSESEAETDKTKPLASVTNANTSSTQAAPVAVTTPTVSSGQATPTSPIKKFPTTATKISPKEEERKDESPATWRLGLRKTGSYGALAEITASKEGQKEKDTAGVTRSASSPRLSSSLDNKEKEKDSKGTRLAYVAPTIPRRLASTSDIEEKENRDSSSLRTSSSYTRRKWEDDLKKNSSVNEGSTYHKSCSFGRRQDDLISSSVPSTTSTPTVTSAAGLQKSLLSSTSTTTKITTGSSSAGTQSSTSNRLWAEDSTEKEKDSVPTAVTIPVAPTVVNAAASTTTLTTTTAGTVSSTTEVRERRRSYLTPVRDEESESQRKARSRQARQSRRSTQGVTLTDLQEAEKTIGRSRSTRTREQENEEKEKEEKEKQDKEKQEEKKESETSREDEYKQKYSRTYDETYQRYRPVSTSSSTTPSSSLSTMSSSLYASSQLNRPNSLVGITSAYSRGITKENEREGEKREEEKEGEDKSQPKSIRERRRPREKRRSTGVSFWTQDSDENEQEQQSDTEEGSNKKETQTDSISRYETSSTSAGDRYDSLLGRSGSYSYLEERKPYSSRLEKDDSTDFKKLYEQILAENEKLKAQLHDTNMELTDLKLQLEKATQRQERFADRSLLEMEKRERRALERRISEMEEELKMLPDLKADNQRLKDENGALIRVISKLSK
# Sequence of UniProt Q86T03 (Q86T03 whole entry, looked up): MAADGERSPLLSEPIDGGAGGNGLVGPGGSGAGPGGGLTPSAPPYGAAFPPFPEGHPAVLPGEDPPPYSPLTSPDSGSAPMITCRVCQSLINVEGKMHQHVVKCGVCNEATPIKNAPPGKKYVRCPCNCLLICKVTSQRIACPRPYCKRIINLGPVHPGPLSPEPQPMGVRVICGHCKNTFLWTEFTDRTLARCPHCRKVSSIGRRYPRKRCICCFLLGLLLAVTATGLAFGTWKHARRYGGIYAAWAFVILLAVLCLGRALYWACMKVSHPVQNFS
# Sequence of UniProt Q5JRX3 (Q5JRX3 whole entry, looked up): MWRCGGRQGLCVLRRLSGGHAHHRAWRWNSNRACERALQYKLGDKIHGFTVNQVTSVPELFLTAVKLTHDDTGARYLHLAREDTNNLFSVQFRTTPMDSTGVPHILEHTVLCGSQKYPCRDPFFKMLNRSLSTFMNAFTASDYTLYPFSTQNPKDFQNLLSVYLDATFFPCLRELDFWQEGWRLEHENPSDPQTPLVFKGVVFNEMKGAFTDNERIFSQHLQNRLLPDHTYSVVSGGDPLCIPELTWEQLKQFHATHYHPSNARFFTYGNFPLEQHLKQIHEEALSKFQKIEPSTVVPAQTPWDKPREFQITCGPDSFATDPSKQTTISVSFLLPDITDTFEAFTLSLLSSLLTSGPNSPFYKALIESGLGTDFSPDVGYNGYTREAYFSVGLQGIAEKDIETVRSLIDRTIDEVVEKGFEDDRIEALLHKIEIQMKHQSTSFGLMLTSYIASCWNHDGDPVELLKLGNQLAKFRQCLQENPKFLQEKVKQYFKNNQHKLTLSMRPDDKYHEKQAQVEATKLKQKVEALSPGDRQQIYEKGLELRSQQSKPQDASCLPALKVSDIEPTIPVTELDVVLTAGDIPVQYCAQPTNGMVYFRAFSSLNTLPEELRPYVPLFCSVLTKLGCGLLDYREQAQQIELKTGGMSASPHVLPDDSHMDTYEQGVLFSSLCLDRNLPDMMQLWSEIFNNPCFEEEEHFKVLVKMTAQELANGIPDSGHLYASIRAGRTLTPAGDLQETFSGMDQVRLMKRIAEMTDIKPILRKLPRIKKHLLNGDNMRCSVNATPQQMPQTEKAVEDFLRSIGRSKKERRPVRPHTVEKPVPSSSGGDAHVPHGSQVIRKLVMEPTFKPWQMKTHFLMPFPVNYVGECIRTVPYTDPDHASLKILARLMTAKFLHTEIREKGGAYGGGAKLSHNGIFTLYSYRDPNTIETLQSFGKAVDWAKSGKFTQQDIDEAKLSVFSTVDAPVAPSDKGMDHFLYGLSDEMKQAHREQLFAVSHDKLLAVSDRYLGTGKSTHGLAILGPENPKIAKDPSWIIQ
row,Target,log2 fold change
1,PRPF40A (UniProt O75400),-0.051 (inactive)
2,PHAX (UniProt Q9H814),0.02 (inactive)
3,PDPK1 (UniProt O15530),-0.12 (inactive)
4,PDE4DIP isoform 4 (UniProt Q5VU43),0.358 (active)
5,PIR (UniProt O00625),-0.053 (inactive)
6,PSMC2 (UniProt P35998),0.011 (inactive)
7,PEX16 isoform 2 (UniProt Q9Y5Y5),-0.033 (inactive)
8,PLEKHM2 (UniProt Q8IWE5),-0.028 (inactive)
9,PRIM1 (UniProt P49642),0.162 (inactive)
10,PRPF31 (UniProt Q8WWY3),-0.01 (inactive)
11,PCNT (UniProt O95613),0.007 (inactive)
12,PTGR2 (UniProt Q8N8N7),-0.175 (inactive)
13,PSMC5 (UniProt P62195),0.003 (inactive)
14,PRKCA (UniProt P17252),0.023 (inactive)
15,PRMT3 (UniProt O60678),-0.026 (inactive)
16,PARN (UniProt O95453),-0.069 (inactive)
17,PRKAA1 isoform 2 (UniProt Q13131),-0.042 (inactive)
18,PJA2 (UniProt O43164),0.188 (inactive)
19,PRPF3 (UniProt O43395),-0.087 (inactive)

row,Target,log2 fold change
1,PITRM1 isoform 2 (UniProt Q5JRX3),-0.152 (inactive)
2,PLA2G15 (UniProt Q8NCC3),0.089 (inactive)
3,PIP4K2B (UniProt P78356),-0.088 (inactive)
4,PDE2A (UniProt O00408),-0.054 (inactive)
5,PIP4P2 (UniProt Q8N4L2),-0.092 (inactive)
6,PRKCD (UniProt Q05655),-0.032 (inactive)
7,PLCB3 (UniProt Q01970),-0.019 (inactive)
8,POLR2B (UniProt P30876),0.054 (inactive)
9,PPIL4 (UniProt Q8WUA2),0.145 (inactive)
10,PCTP (UniProt Q9UKL6),-0.003 (inactive)
11,PDE12 (UniProt Q6L8Q7),-0.064 (inactive)
12,PPP1R12A (UniProt O14974),0.001 (inactive)
13,PIP4P1 isoform 2 (UniProt Q86T03),0.035 (inactive)
14,PDS5B (UniProt Q9NTI5),-0.011 (inactive)
15,PTGES3 (UniProt Q15185),-0.046 (inactive)
16,PLBD2 (UniProt Q8NHP8),-0.053 (inactive)
17,PRKAR1B (UniProt P31321),0.015 (inactive)
18,PSMD2 (UniProt Q13200),0.024 (inactive)

# Compound: CCCS(=O)(=O)Nc1ccc(F)c(C(=O)c2c[nH]c3ncc(-c4ccc(Cl)cc4)cc23)c1F [vemurafenib]
# Test: as above
# Summary of the method: as §1
row,Target,log2 fold change
1,PRPF40A (UniProt O75400),0.109 (inactive)
2,PHAX (UniProt Q9H814),0.002 (inactive)
3,PDPK1 (UniProt O15530),0.03 (inactive)
4,PDE4DIP isoform 4 (UniProt Q5VU43),-0.034 (inactive)
5,PIR (UniProt O00625),0.03 (inactive)
6,PSMC2 (UniProt P35998),-0.014 (inactive)
7,PEX16 isoform 2 (UniProt Q9Y5Y5),0.071 (inactive)
8,PLEKHM2 (UniProt Q8IWE5),0.075 (inactive)
9,PRIM1 (UniProt P49642),0.042 (inactive)
10,PRPF31 (UniProt Q8WWY3),-0.017 (inactive)
11,PCNT (UniProt O95613),-0.122 (inactive)
12,PTGR2 (UniProt Q8N8N7),-0.022 (inactive)
13,PSMC5 (UniProt P62195),-0.048 (inactive)
14,PRKCA (UniProt P17252),-0.015 (inactive)
15,PRMT3 (UniProt O60678),0.056 (inactive)
16,PARN (UniProt O95453),0 (inactive)
17,PRKAA1 isoform 2 (UniProt Q13131),0.025 (inactive)
18,PJA2 (UniProt O43164),-0.024 (inactive)
19,PRPF3 (UniProt O43395),0.1 (inactive)

row,Target,log2 fold change
1,PITRM1 isoform 2 (UniProt Q5JRX3),0.002 (inactive)
2,PLA2G15 (UniProt Q8NCC3),0.044 (inactive)
3,PIP4K2B (UniProt P78356),0.045 (inactive)
4,PDE2A (UniProt O00408),0.013 (inactive)
5,PIP4P2 (UniProt Q8N4L2),-0.013 (inactive)
6,PRKCD (UniProt Q05655),0.015 (inactive)
7,PLCB3 (UniProt Q01970),0.024 (inactive)
8,POLR2B (UniProt P30876),0.006 (inactive)
9,PPIL4 (UniProt Q8WUA2),0.001 (inactive)
10,PCTP (UniProt Q9UKL6),0.005 (inactive)
11,PDE12 (UniProt Q6L8Q7),-0.006 (inactive)
12,PPP1R12A (UniProt O14974),0.015 (inactive)
13,PIP4P1 isoform 2 (UniProt Q86T03),-0.198 (inactive)
14,PDS5B (UniProt Q9NTI5),-0.032 (inactive)
15,PTGES3 (UniProt Q15185),0.032 (inactive)
16,PLBD2 (UniProt Q8NHP8),-0.028 (inactive)
17,PRKAR1B (UniProt P31321),0.04 (inactive)
18,PSMD2 (UniProt Q13200),-0.091 (inactive)
